Screening data: PubChem BioAssay, National Center for Advancing Translational Sciences (NCATS)
POLI inh = blocks human DNA polymerase iota activity; Q9UNA4; Pol iota fluorescent replication assay, 10 min; Potency, µM (top dose mostly 115 µM), without a hit: at the top dose activity, negative = inhibition, hits mostly inhibitors; actives 1% (n = 390,000); further: potency means the concentration at half of the fitted maximal effect
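Pol iota at 10 nM preincubated 15 min with compounds at room temperature; reaction started with fluorescent substrate, 50 nM final. Fluorescence read kinetically at 0 and 10 min; buffer-only wells as negative control.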
Pol kappa inh-1 = inhibitors of human DNA polymerase kappa; Q9UBT6; purified Pol kappa, fluorescent DNA synthesis assay, 10 min; Potency, µM (top dose mostly 107 µM), for inactives: at the top dose activity, negative = inhibition, most hits filed as inhibitors; actives 0.53% (n = 400,000); further: potency means the concentration at half of the fitted maximal effect; on the % scale 0 is the no-effect control and ±100 the full control effect
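Activity was followed as the change in fluorescence between reads at 0 and 10 min after starting the reaction with 50 nM substrate. Beforehand, 10 nM polymerase had been preincubated with compound for 15 min at room temperature.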
POLB inh = inhibitors of human DNA polymerase beta; P06746; Pol beta primer extension/strand displacement, fluorescence kinetic; Potency, µM (top dose mostly 114 µM), inactives show at the highest dose activity change, negative = inhibition, most hits filed as inhibitors; actives 1.3% (n = 340,000); AID 485314; further: potency means the concentration at half of the fitted maximal effect; on the % scale 0 is the no-effect control and ±100 the full control effect
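Reaction started by 50 nM substrate onto compound-treated Pol beta (10 nM, 15 min preincubation, room temperature); plates read at 0 min and 10 min. Normalized concentration-effect data fitted by four-parameter Hill equation.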
Pol eta inh-1 = inhibitors of human DNA polymerase eta; recombinant Pol eta, fluorescent DNA replication assay; actives 1.2% (n = 390,000); Potency, µM (series often up to 114 µM), without a hit: at the top dose activity change, negative = inhibition, usual class: inhibitors; further: potency means the concentration at half of the fitted maximal effect; on the % scale 0 is the no-effect control and ±100 the full control effect
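Fluorescent replication assay: 50 nM final substrate added after a 15 min room-temperature compound preincubation with 10 nM enzyme. Signal taken at 0 min and again at 10 min.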
WRN helicase inh = WRN helicase (human) inhibition; WRN helicase unwinding, fluorescent forked duplex, kinetic; actives 0.46% (n = 360,000); AID 651768; Potency, µM (titrated, usually from 114 µM), without a hit: at the top dose activity change, negative = inhibition, hits mostly inhibitors; further: potency means the concentration at half of the fitted maximal effect; on the % scale 0 is the no-effect control and ±100 the full control effect; nearly all actives have a fitted effect of over 55% in size
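Fluorescence dequenching readout, ex 525 nm/em 598 nm, kinetic mode: forked duplex DNA (100 nM final) with adjacent fluorophore and quencher unwound by WRN (20 nM final) with 2 mM ATP. Compound preincubation 15 min, room temperature.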
PI5P4K alpha inh = PI5P4K alpha (human) kinase inhibition; P48426; PI5P4Kalpha enzyme, ADP-Glo luminescence, 60 min; stronger effect = lower value; max response, %; actives 1.2% (n = 330,000); active means max response of -50% or lower; inconclusive means between -30% and -50%; inactive means -30% or higher; further: value at the top dose of about 77 µM; on the % scale 0 is the no-effect control and ±100 the full control effect
Target sequence (P48426 whole entry, looked up): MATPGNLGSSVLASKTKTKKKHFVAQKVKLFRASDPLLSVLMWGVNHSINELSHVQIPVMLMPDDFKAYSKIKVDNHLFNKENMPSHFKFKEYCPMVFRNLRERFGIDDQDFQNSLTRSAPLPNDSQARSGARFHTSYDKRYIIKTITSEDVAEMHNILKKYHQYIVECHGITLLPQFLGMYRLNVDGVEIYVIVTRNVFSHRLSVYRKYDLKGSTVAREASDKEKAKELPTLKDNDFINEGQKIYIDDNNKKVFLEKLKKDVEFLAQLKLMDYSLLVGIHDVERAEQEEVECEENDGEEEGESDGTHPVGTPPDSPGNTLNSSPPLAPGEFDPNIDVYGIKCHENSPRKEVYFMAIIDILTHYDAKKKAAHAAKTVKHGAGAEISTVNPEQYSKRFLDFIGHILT
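Controls without substrate or without enzyme flank wells where PI5P4Kalpha converts substrate using 5 microM ATP (final). Incubation lasts 60 minutes at room temperature; ADP formed is read by ADP-Glo luminescence.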
GALK confirm = confirmation of human galactokinase (GALK) inhibitors | actives 70% (n = 150) | AID 2015 | Potency, µM (titrated, usually from 115 µM), for inactives: at the highest dose activity, negative = inhibition, most hits filed as inhibitors | shares compounds with Pol eta inh-1 | purified GALK, Kinase-Glo ATP depletion luminescence
GALK redox cs = generates H2O2 by redox cycling, flagging GALK artifacts. shares compounds with Pol eta inh-1. Phenol red-HRP H2O2 redox cycling, absorbance 600 nm. Potency, µM (series often up to 115 µM), for the others: top-dose activity change, negative = H2O2 signal, usual class: inhibitors. actives 40% (n = 150)
HEK293 tox = HEK-293 cytotoxicity, GALK inhibitor secondary; shares compounds with Pol eta inh-1; HEK-293 viability, ATP luminescence (CellTiter-Glo), 24/48 h; Potency, µM (series often up to 46.1 µM), for inactives: at the highest dose activity change, negative = cytotoxicity, actives largely listed as inhibitors; actives 10% (n = 170); further: potency means the concentration at half of the fitted maximal effect; on the % scale 0 is the no-effect control and ±100 the full control effect
Pol kappa inh-2 = confirmation of human DNA polymerase kappa inhibitors | shares compounds with Pol eta inh-1 | purified Pol-kappa, fluorescent strand-displacement substrate | Potency, µM, usual class: inhibitors | actives 76% (n = 920) | AID 720501; further: potency means the concentration at half of the fitted maximal effect
Pol eta inh-2 = Pol eta (human) inhibition, cherry-pick confirmation; AID 720502; shares compounds with Pol eta inh-1; actives 64% (n = 2,600); Pol eta primer extension, TAMRA/BHQ fluorescence, 10 min; Potency, µM, usual class: inhibitors; further: potency means the concentration at half of the fitted maximal effect
Active calls of the source: *; [ ] = dose if it differs, or a comment. This is a sample that favours compounds with a hit; in the whole collection about 2.8% have one here. Unless noted, the call rests on the fitted dose curve; in most records, active means well fitted curve in the direction sought with a large enough effect; inconclusive means small, poorly fitted or top-dose-only effect, or another doubt; inactive means no such curve, though single readings can be large; an effect the other way counts as inactive or inconclusive.

Cc1c(C(=O)Nc2cccc(F)c2)oc2c1-c1nn(Cc3c(F)cccc3Cl)cc1CC2 was read as POLI inh 21%, Pol kappa inh-1 4%, POLB inh 1%, Pol eta inh-1 89µM* and Pol kappa inh-2 47*.
Clc1ccc2c(NNc3ccccc3Cl)ccnc2c1 was read as POLI inh 14%, Pol kappa inh-1 -12%, POLB inh 0%, Pol eta inh-1 2%, WRN helicase inh -3% and PI5P4K alpha inh 0.
Screening Cc1ccc(/C=N/n2c(-c3ccccc3)n[nH]c2=S)cc1 returned POLI inh -2%, Pol kappa inh-1 -3%, POLB inh -23%, Pol eta inh-1 5%, WRN helicase inh 7% and PI5P4K alpha inh -2.
Screening COc1ccc(C=C2NC(=S)NC2=O)cc1 returned POLI inh 16%, Pol kappa inh-1 -5%, Pol eta inh-1 -1%, WRN helicase inh 1% and PI5P4K alpha inh -9.
CCc1ccc(C2c3c(n[nH]c3C)C(=O)N2c2ccc(C)cc2)cc1 (stereo not given) was read as POLI inh 19%, Pol kappa inh-1 -21%, POLB inh 4% and Pol eta inh-1 inconclusive.
Cc1cc(C)cc(OCCSc2nc(-c3ccc(C(C)(C)C)cc3)nc3cc(=O)[nH]n23)c1 was read as POLI inh -17%, Pol kappa inh-1 -18%, POLB inh 22µM*, Pol eta inh-1 inconclusive and Pol eta inh-2 85*.
For CCOC(=O)Cn1c(=O)n(-c2ccc(Cl)cc2)c2nc(-c3ccc(Cl)cc3)nc(C(N)=O)c21 the results were POLI inh -5%, Pol kappa inh-1 -2%[60.1 µM], POLB inh -28% and Pol eta inh-1 -8%.
Screening C[C@@H]1[C@H](c2ccccc2)OCCS(=O)(=O)N1Cc1ccccc1Br returned POLI inh 3% and Pol kappa inh-1 -17%.
`Cc1cc(=O)oc2cc(OCC(=O)NC(Cc3c[nH]c4ccc(O)cc34)C(=O)O)c(Cl)cc12` (stereo not given) gave POLI inh 71µM*, Pol kappa inh-1 inconclusive, POLB inh inconclusive, Pol eta inh-1 25µM*, WRN helicase inh -12%, PI5P4K alpha inh -4 and Pol eta inh-2 inconclusive.
For CS(=O)(=O)N1Cc2ccccc2CC1C(=O)OCC(=O)NCc1ccccc1 (stereo not given) the results were POLI inh 79µM*, Pol kappa inh-1 inconclusive, Pol eta inh-1 16µM*, WRN helicase inh inconclusive, PI5P4K alpha inh inconclusive and Pol eta inh-2 inconclusive.
CC(=O)c1cccc(NC(=O)COC(=O)c2ccccc2OCc2cccc(Br)c2)c1 was read as POLI inh inconclusive and Pol kappa inh-1 -3%.
For Cc1ccc2nc3sc(C(=O)NCc4ccco4)cc3cc2c1 the results were Pol eta inh-2 76*.
Screening Cc1cc(C)cc(N2C(=O)CC(c3ccc(C(F)(F)F)cc3)C3=C2COC3=O)c1 (stereo not given) returned POLI inh 8%, Pol kappa inh-1 -16%, POLB inh -5% and Pol eta inh-1 -9%.
`CNc1cc(-c2ccccc2C)ncn1` gave Pol kappa inh-1 5%[60.1 µM].
Cc1ccc(S(=O)(=O)N2[C@@H](c3ccc(C(C)(C)C)cc3)C(C(=O)O)=CC[C@H]2c2cccc(Cl)c2)cc1 was read as POLI inh inconclusive, Pol kappa inh-1 inconclusive, Pol eta inh-1 89µM*, WRN helicase inh 71µM*, PI5P4K alpha inh inconclusive, Pol kappa inh-2 67* and Pol eta inh-2 inconclusive.
N#Cc1c(-c2ccccc2)nc(SCC(=O)Nc2ccc(OC(F)(F)Cl)cc2)[nH]c1=O was read as POLI inh 12%, Pol kappa inh-1 5%, POLB inh 22µM*, Pol eta inh-1 inconclusive, WRN helicase inh 0%[11.6 µM], PI5P4K alpha inh inconclusive and Pol kappa inh-2 inconclusive.
`CCN(CC)C(=O)Cn1c(=O)n(CCCCCC(=O)NCc2ccc3c(c2)OCO3)c(=O)c2sccc21` gave POLI inh -5%, Pol kappa inh-1 -13%, POLB inh 33% and Pol eta inh-1 -10%.
Screening CCc1ccc(NC(=O)CSc2nc(-c3ccccc3)no2)cc1 returned POLI inh 10%, Pol kappa inh-1 -17%, POLB inh -24% and Pol eta inh-1 4%.
Screening O=c1cc(-c2ccccc2F)oc2ccccc12 returned POLI inh 10%, Pol kappa inh-1 -2%, POLB inh 1%, Pol eta inh-1 8%, WRN helicase inh -8% and PI5P4K alpha inh -3.
`Cc1cccc(-c2n[nH]c(=S)n2/N=C/C=C/c2ccco2)c1` gave POLI inh 13µM*, Pol kappa inh-1 45µM*, POLB inh inconclusive, Pol eta inh-1 79µM*, WRN helicase inh -21%[57.1 µM], PI5P4K alpha inh inconclusive and Pol eta inh-2 inconclusive.
